Unmarked numbers belong to inactive results. The source made the active and inactive calls. Unless noted, no stated cut-off is given here; in the data, active means inhibition above about 44%; inactive means the rest.
Assays:
[1] = StAR promoter reporter inhibitors, counter-screen for LRH-1 inverse agonist project, cell-based, luminescence, high throughput (AID 651611; in the data active means inhibition above about 28%); details: StAR promoter luciferase reporter counterscreen, at 3.6 µM, active compounds read high
[2] = target: Nuclear receptor subfamily 5 group A member 2 (Homo sapiens) (UniProt O00482); test: LRH-1 (NR5A2) inverse agonists, retest, confirmation, cell-based, luminescence (AID 651613; in the data active means inhibition above about 42%;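 further: HEK293T cells co-transfected with LRH-1 and StAR promoter luciferase reporter; 0% = vehicle wells and 100% = parental cells lacking receptor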); details: cell-based LRH-1 luciferase reporter, inverse agonism; at 3.6 µM; active compounds read high
Chain of Nuclear receptor subfamily 5 group A member 2 (Homo sapiens) (O00482 whole entry, looked up): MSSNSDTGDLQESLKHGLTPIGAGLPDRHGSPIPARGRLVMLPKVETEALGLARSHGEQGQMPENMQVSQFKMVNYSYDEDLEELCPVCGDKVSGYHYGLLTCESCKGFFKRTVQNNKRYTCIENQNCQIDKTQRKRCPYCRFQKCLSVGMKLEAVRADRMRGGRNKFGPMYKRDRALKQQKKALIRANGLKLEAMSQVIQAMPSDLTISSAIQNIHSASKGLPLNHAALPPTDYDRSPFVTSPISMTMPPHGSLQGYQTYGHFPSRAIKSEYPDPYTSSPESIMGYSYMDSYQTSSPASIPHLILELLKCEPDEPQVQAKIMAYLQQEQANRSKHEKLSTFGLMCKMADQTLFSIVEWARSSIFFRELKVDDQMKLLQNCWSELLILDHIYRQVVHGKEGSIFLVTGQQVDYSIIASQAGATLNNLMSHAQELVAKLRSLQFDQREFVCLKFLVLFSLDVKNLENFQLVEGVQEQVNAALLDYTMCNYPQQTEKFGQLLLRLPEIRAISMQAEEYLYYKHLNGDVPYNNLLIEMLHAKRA

[3] = target: Steroidogenic factor 1 (Homo sapiens) (UniProt Q13285); test: SF1 (NR5A1) inverse agonists, counter-screen for LRH-1 inverse agonist project, cell-based, luminescence, high throughput (AID 651614); details: cell-based SF1 luciferase reporter, at 3.6 µM, active compounds read high;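 further: cells cotransfected with StAR promoter reporter and SF1 expression vector; 0% = vehicle on cells with receptor and 100% = vehicle on cells lacking receptor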
Chain of Steroidogenic factor 1 (Homo sapiens) (Q13285 whole entry, looked up, the tested form may be a part): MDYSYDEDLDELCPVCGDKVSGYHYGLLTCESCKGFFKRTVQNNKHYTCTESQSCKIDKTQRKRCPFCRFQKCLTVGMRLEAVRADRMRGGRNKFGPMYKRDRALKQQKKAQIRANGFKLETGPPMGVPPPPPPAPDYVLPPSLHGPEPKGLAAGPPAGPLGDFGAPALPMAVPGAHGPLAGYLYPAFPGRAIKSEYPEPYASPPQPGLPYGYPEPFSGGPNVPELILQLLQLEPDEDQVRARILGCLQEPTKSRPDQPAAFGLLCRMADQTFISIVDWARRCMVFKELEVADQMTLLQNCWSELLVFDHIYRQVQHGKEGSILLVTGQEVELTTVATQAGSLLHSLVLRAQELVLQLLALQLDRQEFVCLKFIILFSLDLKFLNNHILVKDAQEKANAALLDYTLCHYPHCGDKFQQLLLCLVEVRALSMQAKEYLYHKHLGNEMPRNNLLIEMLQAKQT

[4] = VP16 transactivation reporter inhibitors, counter-screen for LRH-1 inverse agonist project, cell-based, luminescence, high throughput (AID 651615; in the data active means inhibition above about 33%); details: Gal4-VP16 luciferase reporter cells, at 3.6 µM, active compounds read high

CCOC(=O)C1CCCN(S(=O)(=O)c2ccc(S(=O)(=O)N(CC)CC)cc2)C1 (centres undefined)
inhibition [1]: 18.1%
inhibition [2]: 60.3% (active)
inhibition [3]: 54.5% (active)
inhibition [4]: 49.5% (active)

Cc1csc(NC(=O)CSc2nc3[nH]c(=O)cc(O)c3s2)n1
inhibition [1]: 15.2%
inhibition [2]: 60.5% (active)
inhibition [3]: 68.1% (active)
inhibition [4]: -21.4%

Cc1cc(C)c2c(C)c(C(=O)NCc3ccncc3)oc2c1
inhibition [1]: 9.09%
inhibition [2]: 46.3% (active)
inhibition [3]: 38.3%
inhibition [4]: 7.5%

CCOc1ccc(NC(=O)CSc2nccn(-c3ccc4c(c3)OCCO4)c2=O)cc1
inhibition [1]: -5.61%
inhibition [2]: 55% (active)
inhibition [3]: 60.7% (active)
inhibition [4]: -10.1%

O=C(Nc1ccc(N2CCN(Cc3ccccc3F)CC2)cc1)c1ccc([N+](=O)[O-])o1
inhibition [1]: 28.7% (active)
inhibition [2]: 70.6% (active)
inhibition [3]: 73.9% (active)
inhibition [4]: 32.6% (active)

CCN(CC)c1nc(C)c(C(C)=O)cc1C#N
inhibition [1]: 1.34%
inhibition [2]: 32.7%
inhibition [3]: 57% (active)
inhibition [4]: 12%

CC1CCCC(C)N1C(=O)COC(=O)Cc1ccc(Cl)cc1 (centres undefined)
inhibition [1]: -5.45%
inhibition [2]: 51.2% (active)
inhibition [3]: 41.8%
inhibition [4]: 0.05%

COc1cccc(-c2cc(NC=O)c3ncc(-c4ccc(C(C)=O)cc4)n3c2)c1
inhibition [1]: 45.1% (active)
inhibition [2]: 65.2% (active)
inhibition [3]: 60.1% (active)
inhibition [4]: -11.4%

CCOc1ccc(NC(=O)Cn2cc(C(=O)C3CC3)c3ccccc32)cc1
inhibition [1]: 5.9%
inhibition [2]: 44.1% (active)
inhibition [3]: 37.5%
inhibition [4]: -14.7%

CCc1cc(=O)oc2cc3occ(-c4ccc(OC)c(F)c4)c3cc12
inhibition [1]: 26.4%
inhibition [2]: 75% (active)
inhibition [3]: 60.6% (active)
inhibition [4]: 23.1%

O=C(Nc1ccc(NC(=O)c2ccc([N+](=O)[O-])o2)cc1Cl)c1ccco1
inhibition [1]: 19.6%
inhibition [2]: 59.8% (active)
inhibition [3]: 73% (active)
inhibition [4]: -20.2%

CC(=O)Nc1cc(-c2cccc(F)c2)cn2c(-c3ccc(S(C)(=O)=O)cc3)cnc12
inhibition [1]: 8.88%
inhibition [2]: 50.2% (active)
inhibition [3]: 54.6% (active)
inhibition [4]: -14.3%

Nc1cccc2nc3ccccc3cc12
inhibition [1]: 21.7%
inhibition [2]: 104% (active)
inhibition [3]: 55.1% (active)
inhibition [4]: 92.2% (active)

Cc1ccc(-c2csc(NC(=O)C3CCN(S(=O)(=O)c4cccs4)CC3)n2)cc1
inhibition [1]: 15.3%
inhibition [2]: 58.5% (active)
inhibition [3]: 55.4% (active)
inhibition [4]: 47.9% (active)

Cc1cc(C)c(C(N)=O)c(Nc2cccc3ccccc23)n1
inhibition [1]: 1.09%
inhibition [2]: 2%
inhibition [3]: 22.7%
inhibition [4]: -17.9%

CCOCC(=O)Nc1cccc(C(=O)OCC)c1
inhibition [1]: -6.06%
inhibition [2]: 36.9%
inhibition [3]: 28.2%
inhibition [4]: 2.72%

— PubChem BioAssay
